VDR inhibitor: inhibitors of human vitamin D receptor; P11473; VDR-SRC2-3 peptide fluorescence polarization, 2 h; Potency, µM, inactives show max response, negative = inhibition, usual class: inhibitors; 0.93% of 400,000 active; AID 504847; also: % is scaled to controls: 0 for no effect and ±100 for the full control effect
Target sequence (P11473 whole entry, looked up): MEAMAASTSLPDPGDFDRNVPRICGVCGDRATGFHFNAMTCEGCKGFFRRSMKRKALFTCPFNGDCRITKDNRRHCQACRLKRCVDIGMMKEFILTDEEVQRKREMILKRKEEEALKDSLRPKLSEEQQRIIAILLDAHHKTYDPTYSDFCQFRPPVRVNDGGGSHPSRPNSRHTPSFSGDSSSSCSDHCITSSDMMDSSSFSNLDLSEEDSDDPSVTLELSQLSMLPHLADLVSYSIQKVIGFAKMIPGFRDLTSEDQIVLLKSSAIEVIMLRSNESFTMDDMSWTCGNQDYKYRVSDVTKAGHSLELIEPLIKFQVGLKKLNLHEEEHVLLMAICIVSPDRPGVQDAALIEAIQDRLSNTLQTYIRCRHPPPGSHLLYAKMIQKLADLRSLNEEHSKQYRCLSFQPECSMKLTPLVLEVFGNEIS
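After 23 nl compound addition and a short centrifugation, plates sat for 2 hours at ambient temperature; polarization of fluorescence then indicated loss of VDR binding to peptide SRC2-3.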
PLK1 PBD inh: blocks phosphopeptide binding to human PLK1 polo-box domain | 2.8% of 360,000 active | P53350 | AID 720504 | Potency, µM, inactives show max response, negative = inhibition, most hits filed as inhibitors | Plk1 PBD binding of FITC phosphopeptide, fluorescence polarization; also: series mostly up to about 57 µM; % is scaled to controls: 0 for no effect and ±100 for the full control effect; nearly all actives have a fitted effect of over 65% in size
BAZ2B inh: blocks human BAZ2B; AID 504333; Potency, µM (titrated, usually from 114 µM), for the others: top-dose activity change, negative = inhibition, actives largely listed as inhibitors; Q9UIF8; 4.4% of 360,000 active; AlphaScreen BAZ2B-H3K14Ac peptide displacement; also: % is scaled to controls: 0 for no effect and ±100 for the full control effect; nearly all actives have a fitted effect of over 60% in size
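AlphaScreen luminescence quantifies BAZ2B engagement of H3K14Ac peptide; the protein and biotinylated peptide are both at 50 nM final, buffer PBS pH 7.4 with 0.01% Tween-20, all steps at room temperature.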
JMJD2A Tudor: JMJD2A Tudor domain (human) inhibition; AlphaScreen JMJD2A-Tudor / H3K4me3 peptide binding; O75164; Potency, µM (top dose mostly 114 µM), for the others: at the highest dose activity change, negative = inhibition, actives largely listed as inhibitors; 4.4% of 390,000 active; also: % is scaled to controls: 0 for no effect and ±100 for the full control effect; nearly all actives have a fitted effect of over 50% in size
HP1b chromo inh: blocks HP1-beta chromodomain binding to methylated histone tails | 0.56% of 390,000 active | P83916 | AlphaScreen HP1-beta / biotin-H3K9me3 peptide binding | Potency, µM (highest dose often 114 µM), without a hit: at the highest dose activity change, negative = inhibition, actives largely listed as inhibitors | AID 540317; also: nearly all actives have a fitted effect of over 70% in size
Target sequence (P83916 whole entry, looked up): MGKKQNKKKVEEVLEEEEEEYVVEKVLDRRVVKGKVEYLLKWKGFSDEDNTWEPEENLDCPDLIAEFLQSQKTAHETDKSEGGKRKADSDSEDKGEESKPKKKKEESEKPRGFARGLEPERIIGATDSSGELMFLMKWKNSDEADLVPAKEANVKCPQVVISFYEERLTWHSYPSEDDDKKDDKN
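AlphaScreen: HP1-beta (50 nM) preformed 30 min with biotin-H3(1-18)K9me3 peptide (50 nM) in PBS pH 7.4, 0.01% Tween-20. Compound added for 30 min at RT, then streptavidin donor/nickel chelate acceptor beads (10 ug/mL) for 30 min.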
L3MBTL1 inh: inhibitors of human L3MBTL1 | Q9Y468 | Potency, µM (highest dose often 57.1 µM), for the others: at the highest dose activity, negative = inhibition, actives largely listed as inhibitors | 0.66% of 230,000 active | AlphaScreen L3MBTL1–H3K9me1 peptide binding; also: % is scaled to controls: 0 for no effect and ±100 for the full control effect; nearly all actives have a fitted effect of over 60% in size
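Read-out is AlphaScreen signal from streptavidin donor and nickel chelate acceptor beads (10 ug/mL final each) bridging L3MBTL1 (50 nM) and biotinylated K9-monomethylated H3(1-15) peptide (75 nM), after 30 min compound exposure at room temperature.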
VDR confirm: inhibits human vitamin D receptor, primary hit validation | AID 602199 | 89% of 840 active | Potency, µM, actives largely listed as inhibitors | VDR-coactivator inhibition assay, qHTS confirmation | shares compounds with VDR inhibitor
VDR FP fluor: VDR (human) coactivator binding inhibition, fluorescein polarization. shares compounds with VDR inhibitor. VDR-coactivator binding, fluorescein fluorescence polarization. Potency, µM (titrated, usually from 57.1 µM), for the others: at the highest dose activity change, negative = inhibition, usual class: inhibitors. 48% of 840 active. AID 602200
VDR bla: inhibits human VDR in beta-lactamase reporter cells. shares compounds with VDR inhibitor. VDR beta-lactamase reporter cells, FRET ratio; cells co-treated with VDR agonist LG190178. Potency, µM (series often up to 46.1 µM), for the others: top-dose activity change, negative = inhibition, usual class: inhibitors. 23% of 840 active; also: % is scaled to controls: 0 for no effect and ±100 for the full control effect
VDR viability: cytotoxic in counter-screen for VDR inhibitors | shares compounds with VDR inhibitor | cytotoxicity counter-screen, cell viability, qHTS | Potency, µM (titrated, usually from 48.3 µM), for inactives: at the top dose activity change, negative = cytotoxicity, actives largely listed as cytotoxic | 18% of 840 active;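 also: plate controls were DMSO for no effect and high-concentration cycloheximide for full effect; nearly all actives have a fitted effect of over 75% in size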
* marks the source's active call; other numbers are inactive results; ? = inconclusive; . = no result shown; [ ] = dose if it differs, or a comment. Rows were chosen to be rich in hits. Some 6.9% of all compounds tested hit in one or more screens of this group. Calls follow the shape of the dose curve; as a rule, active = well fitted curve in the direction sought with a large enough effect; inconclusive = small, poorly fitted or top-dose-only effect, or another doubt; inactive = no such curve, though single readings can be large; an effect the other way counts as inactive or inconclusive. Potency is read from the fitted curve at half-maximal effect.

SMILES	VDR inhibitor	PLK1 PBD inh	BAZ2B inh	JMJD2A Tudor	HP1b chromo inh	L3MBTL1 inh	VDR confirm	VDR FP fluor	VDR bla	VDR viability
CCCCN1C(=O)C(=Nc2cccc3cnccc23)c2ccccc21	50µM*	-14%	28µM*	?	?	-2%	15*	?	12%	29%
COc1ccc(C(=O)/C=C/Sc2nc3ccccc3o2)cc1	18µM*	0.75µM*	-5%	-12%	44%	-3%	6*	3.2µM*	21µM*	21µM*
Cc1ccc2[nH]c(=O)c3cc(C(=O)NCCc4ccc(Cl)cc4)sc3c2c1	1%	.	0%	-16%	36%	.	.	.	.	.
Cc1ccc(N2NC(=O)/C(=C\c3cc4c(cc3[N+](=O)[O-])OCO4)C2=O)cc1C	50µM*	9.5µM*	45µM*	?	?	-15%	12*	?	?	-22%
CC(=O)N1CCN(C(=S)c2ccc(-c3ccc(Cl)cc3)o2)CC1	50µM*	4.7µM*	-6%	?	-68%	-14%	27*	?	26%	5%
Cc1c(N)c(C(C)(C)C)cc(C(C)(C)C)c1[N+](=O)[O-]	-5%	-4%	-38%	-32%	11%	-9%	.	.	.	.
COc1cnc(-c2ccccn2)nc1Sc1ccccc1Cl	0%	-6%	-36%[57.1 µM]	?	4%	-20%	.	.	.	.
CCSc1nc2cc(S(=O)(=O)N3CCOCC3)ccc2o1	25µM*	3µM*	.	28µM*	?	4%	9.5*	?	-1%	24%
CC1(Cc2ccc(C(F)(F)F)o2)C(=O)Nc2cc(-c3ccc(F)cc3F)ccc21 (stereo not drawn)	.	5%	.	.	.	.	.	.	.	.
COc1ccc(N2CC(NC(=O)CCc3ccccc3)CC2=O)cc1OC (stereo not drawn)	4%	.	3%	1%	37%	.	.	.	.	.
CCN(CC)C(=N)/C(C#N)=N/Nc1ccc(C)cc1	-6%	4%	-33%	-27%	-4%	-20%	.	.	.	.
Oc1cc2c(cc1C(c1ccc(Cl)c(Cl)c1)N1CCCC1)OCO2 (stereo not drawn)	?	1.2µM*	35µM*	10µM*	20µM*	-17%	3.5*	3.5µM*	?	20%
CN1CCN(c2ncc3nc(-c4cccs4)c(=O)n(-c4ccccc4)c3n2)CC1	0%	.	.	.	.	.	.	.	.	.
O=C(N/N=C1\CC2CC=CC12)c1ccccc1Cl (stereo not drawn)	-10%	-2%	-20%	-9%	19%	6%	.	.	.	.
O=C(Nc1cc(S(=O)(=O)N2CCOCC2)ccc1N1CCCC1)c1ccc2c(c1)S(=O)(=O)c1ccccc1C2=O	45µM*	4.7µM*	?	?	4µM*	-13%	8.4*	3.5µM*	27%	-5%
O=C(NCCSCc1ccccc1Cl)C1CCN(S(=O)(=O)Cc2ccccc2)CC1	5%	.	-5%	-35%	36%	.	.	.	.	.
CCN(c1ccc(Cl)cc1)S(=O)(=O)c1nnc(NC(=O)c2ccccc2C)s1	2%	.	-26%	-27%	25%	.	.	.	.	.
CC(=O)N(C(C)=O)N1C(=O)C2C3c4ccccc4C(c4ccccc43)C2C1=O (stereo not drawn)	35µM*	?	-12%	-7%	43%	11%	30*	?	33%	1%
COC(=O)c1ccccc1-c1ccc(/C=N/Nc2nc(N3CCCC3)nc(N3CCCC3)n2)o1	-6%	2%	-14%	-15%	19%	8%	.	.	.	.
CC(=O)C1=C(c2ccc(Br)cc2)C(=O)c2ccccc2C1=O	25µM*	-21%	25µM*	22µM*	25µM*	-11%	5*	7.9µM*	2.9µM*	8.4µM*
COc1cccc(CNC(=O)CCn2nc(C)c3c(C)n(-c4ccccc4)nc3c2=O)c1	19%	.	-13%	-10%	25%	.	.	.	.	.
CN(C)c1ccc(-n2cccc2/C=C/[N+](=O)[O-])cc1	35µM*	-26%	16µM*	25µM*	45µM*	.	13*	8.9µM*	?	?
CCCCNC(=O)CCC(=O)NNc1nc2ccccc2c2nc(C)nn12	-3%	-23%	-3%[57.1 µM]	-6%	48%	0%	.	.	.	.
CCOC(=O)c1c(-c2ccccc2)csc1NC(=O)c1cc(-c2cccc(Cl)c2)on1	?	.	7%	-14%	-21%	.	.	.	.	.
O=C(O)CN1C(=O)/C(=C\c2cc(Br)ccc2OCc2ccc(F)cc2)SC1=S	71µM*	21µM*	56µM*	?	?	.	?	32µM*	24%	11%
SMILES	VDR inhibitor	PLK1 PBD inh	BAZ2B inh	JMJD2A Tudor	HP1b chromo inh	L3MBTL1 inh	VDR confirm	VDR FP fluor	VDR bla	VDR viability
CC(/C=C1\SC(=S)N(NC(=O)c2ccccc2C)C1=O)=C\c1ccccc1	-11%	-6%	?	?	?	-3%	.	.	.	.
CCN(Cc1ccncc1)C(=O)c1cc(COc2ccc(F)cc2Cl)on1	1%	-3%	-6%	-18%	9%	.	.	.	.	.
Cn1c(-c2ccc3c(c2)OCO3)cnc1N	11%	?	-37%	?	9%	-9%	.	.	.	.
COc1cccc2c1cc1c(=O)n(CC(=O)NCc3ccco3)nc(C)n12	17%	.	-1%	-5%	18%	.	.	.	.	.
CC(N=Cc1cccc(O)c1O)c1ccccc1 (stereo not drawn)	50µM*	?	50µM*	45µM*	?	.	20*	10µM*	12µM*	-17%
CN1CCC2(CC1)N=C(c1ccc(F)cc1)C(=S)N2C(=O)c1ccc(C(C)(C)C)cc1	?	24µM*	35µM*	32µM*	32µM*	-5%	?	?	?	?
COC1=C(C)C(O)=C(C(=O)/C=C/c2ccccc2)C(=O)C1(C)C	20µM*	-3%	-32%	?	29%	.	17*	20µM*	?	-3%
CC1(C)CC(=O)C(C(C2=C(O)CC(C)(C)CC2=O)c2ccc(O)c([N+](=O)[O-])c2)=C(O)C1	79µM*	4.7µM*	-32%	-8%	20%	-6%	9.5*	?	-2%	17%
CC[C@H](C)[C@H](NC(=O)[C@H](Cc1ccc(O)cc1)NC(=O)[C@@H]1CCCN1C(=O)[C@H](CCCN=C(N)N)NC(=O)[C@H](CCCN=C(N)N)NC(=O)[C@@H]1CCCN1C(=O)[C@H](CCCCN)NC(=O)[C@H](CC(N)=O)NC(=O)[C@H](CCC(N)=O)NC(=O)[C@H](Cc1ccc(O)cc1)NC(=O)[C@H](CC(C)C)NC(=O)[C@@H]1CCC(=O)N1)C(=O)N[C@@H](CC(C)C)C(=O)O	12%	.	.	.	.	.	.	.	.	.
COc1ccc(/C=N/NC(=O)CN2CCCC2)cc1	-16%	-2%	-4%	-16%	34%	2%	.	.	.	.
O=C(COc1ccccc1)NC(=S)N1CCc2ccccc21	-13%	-9%	-35%	-25%	-5%	-1%	.	.	.	.
